Experimental data published in PubChem BioAssay AID591 (National Center for Advancing Translational Sciences (NCATS), 2007).
The campaign covered roughly 59,000 compounds. About 60 (0.1%) were called active. How the calls were made is not given here. What follows is part of a selection rich in actives, with near analogues and random picks from the rest.

Experiment: qHTS Assay for Spectroscopic Profiling in A488 Spectral Region
Conditions: compound autofluorescence; max dye equivalency: Compound Type: qHTS ECL - SigmaAldrich, active compounds read high unless noted; outcome: dye equivalency, Compound Type: qHTS ECL - MLSMR unless noted
Source text: NIH Molecular Libraries Screening Centers Network [MLSCN]
NIH Chemical Genomics Center [NCGC]
Occasionally, the artifactual effect may originate from the compounds own spectral or other biophysical properties which generally tend to track its assay concentration. Pre-screening/profiling the library with respect to the compounds spectral properties should help one exclude false positives early on. While the most informative fluorescent profiling data set is obtained by performing a full excitation and emission scan of each well by using a monochromator-based plate reader, such an approach is practical only on a very limited scale as scanning each well requires long time. An alternative approach, applied here, is to perform plate reader scans using selected excitation and emission wavelength pairs to generate a multidimensional relational database that correlates compound concentration and the respective relative fluorescence intensity at a given wavelength set. A standard curve of Alexa 488 (A488) present on each plate as six-point concentration series, was used to compute a normalized fluorescence response, termed dye-equivalent concentration, for each compound at each concentration.
NCGC Assay Protocol Summary:
100 mM Tris buffer, pH 8.0
The wells in columns 1 through 4 of a Kalypsys polypropylene 1536-well compound plate were filled with standard solutions of fluorophore corresponding to the spectral region of interest. Solutions of A488 were placed in the following wells: Y1, Z1: 3 mM, Y2, Z2: 300 uM, Y3, Z3: 30 uM, Y4, Z4: zero (DMSO), AA1, AB1: 3 uM, AA2, AB2: 900 nM, AA3, AB3: 300 nM, AA4, AB4: zero (DMSO).
Six uL of buffer were dispensed to 1536-well Greiner black plates. Compounds and dye standards (23 nL) were transferred via Kalypsys PinTool. The plates were incubated for 15 min at room temperature, and then read on ViewLux (Perkin-Elmer) High-throughput CCD imager using 480 nm and 540 nm excitation and emission filter set.
Keywords: NIH Roadmap, MLSCN, MLI, MLSMR, qHTS, NCGC, A488, A-488, Fluorescent Profiling.

outcome, inactive:
Cc1cc(Br)ccc1NC(=O)C1CCCO1 (stereo unspecified) inactive [dye equivalency, Compound Type: qHTS ECL - DPISMR]
C=CCN(CC=C)C(=O)CN1C(=O)c2ccccc2C1=O
CC1(c2ccccc2Cl)NC(=O)N(CC(=O)NC(=O)NCc2ccco2)C1=O (stereo unspecified)
COC(=O)C(C)N(C#N)c1nc(C)nc(C)n1 (stereo unspecified) inactive [dye equivalency, Compound Type: qHTS ECL - DPISMR]
O=C(NC1(C(F)(F)F)N=C2SCCN2C1=O)c1ccco1 (stereo unspecified)
O=C(O)C1CCCCC1C(=O)Nc1ccc(Cl)cc1 (stereo unspecified) inactive [dye equivalency, Compound Type: qHTS ECL - DPISMR]
COc1ccccc1CNc1cc(-c2ccccc2CN(C)C)ncn1 inactive [dye equivalency, Compound Type: qHTS ECL - Pharmacopeia]
Clc1ccc(Cn2ncc3c(NCc4cccnc4)ncnc32)cc1 inactive [dye equivalency, Compound Type: qHTS ECL - DPISMR]
O=c1cnc2cnc(Nc3ccccc3)nc2n1Cc1ccc(F)cc1 inactive [dye equivalency, Compound Type: qHTS ECL - Pharmacopeia]
CCOC(=O)CSc1nnc(-c2ccncc2)o1 inactive [dye equivalency, Compound Type: qHTS ECL - DPISMR]
C=CCn1c(SCn2nnc3ccccc3c2=O)nnc1-c1ccc(Cl)cc1 inactive [dye equivalency, Compound Type: qHTS ECL - DPISMR]
COc1ccc(-n2c(=O)c(C)nc3cnc(N4CCOCC4)nc32)cc1 inactive [dye equivalency, Compound Type: qHTS ECL - Pharmacopeia]
COCCNc1ncnc2ccc(-c3cccnc3)cc12 inactive [dye equivalency, Compound Type: qHTS ECL - Pharmacopeia]
CCOC(=O)c1[nH]c2ccccc2c1N=C(C)N(CC)CC
c1cnc(NC2C3CC4CC(C3)CC2C4)nc1 (stereo unspecified)
CCCc1nc2ccccc2c(=O)n1/N=C/c1ccc(O)c(O)c1 inactive [dye equivalency, Compound Type: qHTS ECL - DPISMR]
COCCn1c(=O)c(-c2cc(F)cc(F)c2)nc2cncnc21 inactive [dye equivalency, Compound Type: qHTS ECL - Pharmacopeia]
NC(=O)CSC1=Nc2ccccc2C2=NC(CCC(=O)NCc3ccc(F)cc3)C(=O)N12 (stereo unspecified) inactive [dye equivalency, Compound Type: qHTS ECL - DPISMR]
c1n[nH]c(NCc2ccc3c(c2)OCO3)n1
CC(Sc1sc(=S)sc1SC(C)C(=O)O)C(=O)O (stereo unspecified)
Cc1nc2cnc(N3CCNCC3)nc2n(Cc2ccc(F)cc2)c1=O inactive [dye equivalency, Compound Type: qHTS ECL - Pharmacopeia]
Cn1c(=S)c2[nH]c(SCCCc3ccccc3)nc2n(C)c1=O inactive [dye equivalency, Compound Type: qHTS ECL - NCI]
CN1CCN(C(=O)C2C3C=CC(C3)C2C(=O)O)CC1 (stereo unspecified)
CC1(C)CC(=O)C2=C(C1)NCN(CCCN1CCOCC1)C2 inactive [dye equivalency, Compound Type: qHTS ECL - DPISMR]
Clc1ccccc1-c1cc(NCCN2CCOCC2)ncn1 inactive [dye equivalency, Compound Type: qHTS ECL - Pharmacopeia]
CCC(=O)Nc1ccc(C(=O)Nc2ccc3c(c2)C(=O)N(CC2CCCO2)C3=O)cc1 (stereo unspecified) inactive [dye equivalency, Compound Type: qHTS ECL - DPISMR]
COc1ccc(OCC(=O)OCC(=O)Nc2ccc(S(=O)(=O)N3CCCCC3)cc2)cc1
CCCCOc1ccc(NC(=O)CSCC(=O)OCC)cc1
CCc1nnc(NC(=O)c2c(O)c3c([nH]c2=O)CCCC3)s1
CN(C)c1ccc(-c2nc(NCCN3CCOCC3)c3ccccc3n2)cc1 inactive [dye equivalency, Compound Type: qHTS ECL - Pharmacopeia]
COc1ccccc1CNc1ncncc1-c1cccc(NS(C)(=O)=O)c1 inactive [dye equivalency, Compound Type: qHTS ECL - Pharmacopeia]
O=C(Cn1c(-c2ccccn2)nc2ccccc21)NCCN1CCOCC1 inactive [dye equivalency, Compound Type: qHTS ECL - DPISMR]
CN(C)c1ncc2nc(-c3ccc(F)cc3)c(=O)n(Cc3ccc(F)cc3)c2n1 inactive [dye equivalency, Compound Type: qHTS ECL - Pharmacopeia]
CNC(=O)n1ccc(C(=O)N2CCCCC2)n1 inactive [dye equivalency, Compound Type: qHTS ECL - DPISMR]
Cc1ccc(Oc2nc3ccccc3n3c(C)nnc23)cc1 inactive [dye equivalency, Compound Type: qHTS ECL - DPISMR]
Oc1c(C(c2ccccn2)N2CCOCC2)ccc2cccnc12 (stereo unspecified)
CCON=C1C(C)(C)C(C)(C)C(C)(C)C1(C)C inactive [dye equivalency, Compound Type: qHTS ECL - NCI]
COC(=O)[C@H](Cc1ccccc1)NC(=O)Nc1ccc(S(N)(=O)=O)cc1 inactive [dye equivalency, Compound Type: qHTS ECL - DPISMR]
CC[C@@H]1Cc2cc(O)ccc2C2=C1c1ccc(O)cc1C[C@H]2CC inactive [dye equivalency, Compound Type: qHTS ECL - SigmaAldrich]
c1cncc(-c2nc(N3CCNCC3)c3ccccc3n2)c1 inactive [dye equivalency, Compound Type: qHTS ECL - Pharmacopeia]
COc1ccc(NC(=O)N2CC3(CCN(C(C)=O)CC3)C2)cc1 inactive [dye equivalency, Compound Type: qHTS ECL - Pharmacopeia]
